# Assay results published in PubChem BioAssay (NCI).
# This is part of a sample that, as a whole, favours compounds with a hit. Of some 83,000 tested, about 20% had one in any assay.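 Assay: single dose, 48 h. Readout: percent growth (0 = no net growth; negative = cell death). Active: <10.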 A number with no mark means an inactive call. Calls of active or inactive are those of the source.
# Key:
# Test in all cases: NCI-60 one-dose screen, 48 h (100 = growth as untreated, 0 = no growth, -100 = all killed)
# Settings in all cases: 10 µM unless noted
# [1] = system: NCI-H23 lung
# [2] = system: NCI-H322M lung
# [3] = system: HOP-62 NSCLC
# [4] = system: NCI-H460 lung
# [5] = system: HOP-92 NSCLC
# [6] = system: NCI-H522 lung
# [7] = system: A549/ATCC NSCLC
# [8] = system: 786-0 renal
# [9] = system: COLO 205 colon
# [10] = system: DU-145 prostate
# [11] = system: K-562 leukemia
# [12] = system: MALME-3M melanoma
# [13] = system: MDA-MB-231 breast
# [14] = system: SF-268 CNS
# [15] = system: SF-295 CNS
# [16] = system: SF-539 CNS
# [17] = system: M14 melanoma
# [18] = system: RXF 393 renal
# [19] = system: UACC-257 melanoma
SMILES,growth [1] [%],growth [2] [%],growth [3] [%],growth [4],growth [5],growth [6],growth [7] [%],growth [8],growth [9],growth [10],growth [11],growth [12],growth [13],growth [14],growth [15],growth [16],growth [17],growth [18],growth [19]
CCCCN1CCCC[C@@H]1C(=O)N[C@H](C(=O)N(C)[C@H](CCc1nc(C(=O)N[C@@H](Cc2ccccc2)C[C@H](C)C(=O)OC)cs1)C(C)C)[C@@H](C)CC,62.6,71.1,56.9,57.5%,22.2%,25.1%,58.8,66.8%,22.3%,79.2%,34%,48.5%,59.6%,64.4%,26.3%,84%,48.6%,–,–
CC[S][Hg][Cl],102,101,119,110%,113%,-46.7% (active),98.8,109%,124%,103%,75.4%,118%,114%,103%,112%,105%,106%,124%,97.3%
CCOC(=O)C(Cc1ccc(N(CCCl)CCCl)cc1)NC(=O)C(CC(C)C)NC(C)=O (stereo not given),17.1,97.1,41,1.65% (active),–,-73.1% (active),49.4,9.46% (active),-29.3% (active),14.3%,12.6%,-33% (active),51.6%,5.5% (active),–,13.2%,-4.57% (active),-15.5% (active),24.2%
N#C[Se]CCN1C(=O)c2ccccc2C1=O,39.4,24.4,26.4,15.8%,-3.49% (active),20.2%,30.6,52%,61.6%,35.1%,26.1%,17.7%,55.9%,20.2%,6.62% (active),33.4%,25.5%,-9.88% (active),7.13% (active)
O=C(N/N=C\c1ccc(N(CCCl)CCCl)cc1Cl)c1cccnc1,70.5,133,72.2,7.56% (active),74.3%,116%,60.4,66.9%,83%,94.4%,82%,116%,85%,99.1%,59.6%,95.3%,98%,82.8%,-10.9% (active)
CN[C@]1(c2ccccc2Cl)CCCC[C@H]1NCCCN1CCN(C)CC1,109,106,93.8,110%,79.1%,93.9%,98.5,92.2%,108%,108%,90.3%,104%,94.2%,94.1%,102%,94.8%,98.9%,97.4%,102%
CCn1c2ccccc2c2cc(C(=O)c3cccc4c3CCCN4)ccc21,100,102,95.7,101%,101%,115%,106,99%,102%,102%,101%,107%,98.1%,102%,103%,111%,96.9%,104%,113%
Cc1ccc(S(=O)(=O)F)cc1C(=O)O,96.5,77.6,97.7,111%,118%,85.8%,98.3,–,103%,104%,109%,86.8%,107%,101%,95.1%,94%,110%,–,93.3%
CC[C@H](C)[C@H](NC(=O)C12C3C4C1C1C2C3C41NC)C(=O)N(C)[C@H](C[C@@H](OC(C)=O)c1nc(C(=O)N[C@@H](Cc2ccccc2)C[C@H](C)C(=O)OC)cs1)C(C)C (stereo not given in full),31.6,51.9,16.9,6.43% (active),34.1%,-4.71% (active),31.4,19.1%,-15.5% (active),7.38% (active),9.19% (active),50.1%,29.1%,30%,19.4%,-5.82% (active),-14.4% (active),39.4%,42.1%
COc1cccc(/C=C/[N+](=O)[O-])c1,43.3,88.8,89.9,100%,78.9%,63.2%,61.2,54.6%,19.5%,-2.85% (active),7.02% (active),89.8%,87.6%,78.2%,84.3%,50.8%,12.3%,-60.7% (active),83.1%
N#CCCNc1ccccc1,110,110,116,111%,94.9%,92.8%,113,120%,118%,116%,98.3%,120%,111%,97.7%,101%,98.1%,112%,106%,118%
COC(=O)[C@H](Cc1ccccc1)NC(=O)c1csc([C@@H](C[C@H](C(C)C)N(C)C(=O)[C@@H](NC(=O)[C@H]2CCCN2C)C2CC2)OC(C)=O)n1,35.9,50.3,34.9,4.53% (active),8.6% (active),0.953% (active),23.2,31.6%,-26.7% (active),7.69% (active),1.55% (active),62.9%,6.1% (active),24.4%,-4.82% (active),-24.9% (active),1.22% (active),23.3%,61.9%
COC(=O)[C@@H](NC(=O)c1cn(CCC2CCCCC2)c2ccccc12)C(C)(C)C,76.4,83.7,61.8,79.3%,63.4%,63.7%,64.8,73.5%,96.4%,81.7%,–,106%,70.1%,68.5%,60.2%,88.1%,59.4%,83.9%,73%
